Experimental data published in PubChem BioAssay (NCATS).
“And” between values parts separate entries of the source, which are not always exact repeats. Identical values can stand only once. Results filed as inconclusive are left out. The source made the active and inactive calls. The call rests on the fitted dose curve; in most records, active means well fitted inhibition curve with a large enough effect; inconclusive means small, poorly fitted or top-dose-only effect; inactive means flat fitted curve, though single readings scatter.

Legend:
PC49 = assay: qHTS profiling for inhibitors of Plasmodium falciparum proliferation (AID 504749);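 further: 0% = DMSO vehicle and full inhibition = artemisinin control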; conditions: P. falciparum in erythrocytes, SYBR Green DNA, 72 h; series mostly up to 28.7 µM
Procedure, shortened: (§1)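 Three-day growth assay of blood-stage parasites in erythrocytes (0.3% parasitemia, 2.5% hematocrit) at 37 C, 5% CO2, quantified by SYBR Green DNA staining after overnight detergent lysis.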

SC27B = assay: as above; conditions: P. falciparum in erythrocytes, SYBR Green DNA, 72 h; series mostly up to 28.7 µM
Procedure, shortened: as §1

TAB109 = assay: as above; conditions: P. falciparum in erythrocytes, SYBR Green DNA, 72 h; series mostly up to 28.7 µM
Procedure, shortened: as §1

TAB113 = assay: as above; conditions: P. falciparum in erythrocytes, SYBR Green DNA, 72 h; series mostly up to 28.7 µM
Procedure, shortened: as §1

TAB165 = assay: as above; conditions: P. falciparum in erythrocytes, SYBR Green DNA, 72 h; series mostly up to 28.7 µM
Procedure, shortened: as §1

W2 = assay: as above; conditions: P. falciparum in erythrocytes, SYBR Green DNA, 72 h; series mostly up to 28.7 µM
Procedure, shortened: as §1

CRL-7250 = normal cell line; assay: Cytotoxic Profiling of Annotated Libraries Using Quantitative High-Throughput Screening (AID 1296008); conditions: Five cell lines viability, CellTiter-Glo ATP luminescence, 48-72 h; max response: stronger effect = lower value; on max response: on the % scale 0 is the no-effect control and ±100 the full control effect
Procedure, shortened: (§2)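 Cytotoxicity was measured as CellTiter-Glo ATP luminescence, read after 10 min at room temperature. Compound treatment of the cells lasted 48 or 72 hr at 37 degrees Celsius in a qHTS format.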

HEK293 = assay: as above; conditions: Five cell lines viability, CellTiter-Glo ATP luminescence, 48-72 h; max response: stronger effect = lower value
Procedure, shortened: as §2

HaCat [1] = assay: as above; conditions: Five cell lines viability, CellTiter-Glo ATP luminescence, 48-72 h; max response: stronger effect = lower value
Procedure, shortened: as §2

KB-3-1 = assay: as above; conditions: Five cell lines viability, CellTiter-Glo ATP luminescence, 48-72 h; max response: stronger effect = lower value
Procedure, shortened: as §2

NIH3T3 [2] = assay: as above; conditions: Five cell lines viability, CellTiter-Glo ATP luminescence, 48-72 h; max response: stronger effect = lower value
Procedure, shortened: as §2

HACAT [3] = assay: qHTS assay to identify novel small-molecules to repurpose for Merkel cell carcinoma treatment (AID 1296009); conditions: MCC and control cell lines, CellTiter-Glo viability, 72 h; at 44.8 µM (top of the series) unless noted
Procedure, shortened: (§3)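 After compound transfer in DMSO, plates were kept 72 hr at 37 degree celsius. Luminescent ATP signal from CellTiter-Glo served as viability measure, normalized against DMSO and no-cell controls.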

MCC-13 = assay: as above; conditions: MCC and control cell lines, CellTiter-Glo viability, 72 h; series mostly up to 46 µM
Procedure, shortened: as §3

MCC-26 = assay: as above; conditions: MCC and control cell lines, CellTiter-Glo viability, 72 h; series mostly up to 46 µM
Procedure, shortened: as §3

MKL-1 = assay: as above; conditions: MCC and control cell lines, CellTiter-Glo viability, 72 h; series mostly up to 46 µM
Procedure, shortened: as §3

MKL-2 = assay: as above; conditions: MCC and control cell lines, CellTiter-Glo viability, 72 h; series mostly up to 46 µM
Procedure, shortened: as §3

UISO = assay: as above; conditions: MCC and control cell lines, CellTiter-Glo viability, 72 h; series mostly up to 46 µM
Procedure, shortened: as §3

WaGa = assay: as above; conditions: MCC and control cell lines, CellTiter-Glo viability, 72 h; series mostly up to 46 µM
Procedure, shortened: as §3

HEK293T = assay: as above; conditions: MCC and control cell lines, CellTiter-Glo viability, 72 h; at 44.8 µM (top of the series) unless noted
Procedure, shortened: as §3

NIH3T3 [4] = assay: as above; conditions: MCC and control cell lines, CellTiter-Glo viability, 72 h; at 44.8 µM (top of the series) unless noted
Procedure, shortened: as §3
Further: nearly all actives have a fitted effect of over 60% in size.

OC(Cn1cncn1)(Cn1cncn1)c1ccc(F)cc1F
inactive: Potency (PC49) | Potency (SC27B) | Potency (TAB109) | Potency (TAB113) | Potency (TAB165) | Potency (W2) | max response (CRL-7250) 2.49% and -1.86% | max response (HEK293) -0.0788% and -5.53% | max response (HaCat [1]) -29.4% | outcome (HaCat [1]) | max response (KB-3-1) -2.5% and 5.59% | max response (NIH3T3 [2]) -0.561% and -16.4% | outcome (HACAT [3]) | Potency (MCC-13) | Potency (MCC-26) | Potency (MKL-1) | Potency (MKL-2) | Potency (UISO) | Potency (WaGa)

COc1ccc2c(c1)c(CC(=O)OCC(=O)O)c(C)n2C(=O)c1ccc(Cl)cc1
inactive: max response (CRL-7250) -1.43% and 4.64% | max response (HEK293) -16.6% | outcome (HEK293) | max response (HaCat [1]) -2.32% and -4.14% | max response (KB-3-1) -10.9% and 5.13% | max response (NIH3T3 [2]) -11.9% and 4.26% | outcome (HEK293T) | Potency (MCC-13) | Potency (MKL-1) | Potency (MKL-2) | Potency (UISO) | Potency (WaGa)

CCn1cc(C(=O)O)c(=O)c2cc(F)c(N3CCNCC3)nc21
inactive: Potency (PC49) | Potency (SC27B) | Potency (TAB113) | max response (CRL-7250) -4.45% and -16.8% | max response (HEK293) -5.1% | outcome (HEK293) | max response (HaCat [1]) -2.73% | outcome (HaCat [1]) | max response (KB-3-1) -1.65% and 0.264% | outcome (NIH3T3 [2]) | outcome (HACAT [3]) | outcome (HEK293T) | Potency (MCC-13) | Potency (MCC-26) | Potency (MKL-1) | Potency (MKL-2) | outcome (NIH3T3 [4]) | Potency (UISO) | Potency (WaGa)

O=C(O)CSCC(=O)NC1CCSC1=O (stereo not drawn)
inactive: max response (CRL-7250) -2.44% | outcome (CRL-7250) | outcome (HaCat [1]) | outcome (KB-3-1) | max response (NIH3T3 [2]) 2.01% | outcome (NIH3T3 [2]) | outcome (HACAT [3]) | outcome (HEK293T) | Potency (MCC-13) | Potency (MKL-1) | Potency (MKL-2) | outcome (NIH3T3 [4]) | Potency (UISO) | Potency (WaGa)

COC(c1ccccc1)(c1ccccc1)[C@H](Oc1nc(C)cc(C)n1)C(=O)O
inactive: outcome (CRL-7250) | max response (HEK293) -24.1% and 3.62% | max response (HaCat [1]) -18.5% and -6.09% | max response (KB-3-1) 0.37% | outcome (KB-3-1) | max response (NIH3T3 [2]) -19.9% | outcome (NIH3T3 [2]) | Potency (MCC-13) | Potency (MKL-1) | Potency (MKL-2) | outcome (NIH3T3 [4]) | Potency (UISO) | Potency (WaGa)

COc1c(N2CCNC(C)C2)c(F)cc2c(=O)c(C(=O)O)cn(C3CC3)c12 (stereo not drawn)
inactive: Potency (PC49) | Potency (SC27B) | Potency (TAB113) | Potency (TAB165) | Potency (W2) | max response (CRL-7250) -3.69% | max response (HEK293) -24.5% | outcome (HaCat [1]) | max response (KB-3-1) 0.558% | outcome (KB-3-1) | max response (NIH3T3 [2]) -3.19% | outcome (NIH3T3 [2]) | outcome (HACAT [3]) | Potency (MCC-13) | Potency (MKL-1) | Potency (MKL-2) | outcome (NIH3T3 [4]) | Potency (UISO) | Potency (WaGa)

CC[C@H](NC(C)C)[C@H](O)c1ccc(O)c2[nH]c(=O)ccc12
inactive: Potency (PC49) | Potency (SC27B) | Potency (TAB109) | Potency (TAB113) | Potency (TAB165) | Potency (W2) | max response (CRL-7250) 0.158% and -0.536% | outcome (HEK293) | max response (HaCat [1]) -10.6% | outcome (HaCat [1]) | max response (KB-3-1) 8.39% | max response (NIH3T3 [2]) 2.87% and -5.91% | outcome (HACAT [3]) | outcome (HEK293T) | Potency (MCC-13) | Potency (MCC-26) | Potency (MKL-1) | Potency (MKL-2) | Potency (UISO) | Potency (WaGa)

COc1ccc(-c2ccc3cc(C(=O)O)ccc3c2)cc1C12CC3CC(CC(C3)C1)C2
inactive: Potency (PC49) | Potency (SC27B) | Potency (TAB109) | Potency (TAB113) | Potency (TAB165) | max response (CRL-7250) 1.82% and 2% | max response (HEK293) 3.2% | max response (HaCat [1]) -4.15% | outcome (HaCat [1]) | max response (KB-3-1) -1.55% | outcome (KB-3-1) | max response (NIH3T3 [2]) 4.1% | outcome (NIH3T3 [2]) | outcome (HACAT [3]) | Potency (MCC-13) | Potency (MKL-1) | Potency (MKL-2) | outcome (NIH3T3 [4]) | Potency (UISO) | Potency (WaGa)

CCCc1cc(C(N)=S)ccn1
inactive: Potency (PC49) | Potency (SC27B) | Potency (TAB109) | Potency (TAB113) | Potency (TAB165) | Potency (W2) | outcome (CRL-7250) | max response (HEK293) -0.75% and -9.47% | max response (HaCat [1]) 0.608% | outcome (HaCat [1]) | max response (KB-3-1) -1.25% and 6.29% | max response (NIH3T3 [2]) -7.14% and -4.81% | outcome (HACAT [3]) | Potency (MCC-13) | Potency (MCC-26) | Potency (MKL-1) | Potency (MKL-2) | Potency (UISO) | Potency (WaGa)

CCc1cc(C(N)=S)ccn1
inactive: Potency (PC49) | Potency (SC27B) | Potency (TAB109) | Potency (TAB113) | Potency (TAB165) | Potency (W2) | max response (CRL-7250) -4.32% and -3.13% | max response (HEK293) -11.8% | outcome (HEK293) | max response (HaCat [1]) -10.8% | outcome (HaCat [1]) | max response (KB-3-1) -6.3% and 8.73% | max response (NIH3T3 [2]) -2.49% | outcome (NIH3T3 [2]) | outcome (HACAT [3]) | outcome (HEK293T) | Potency (MCC-13) | Potency (MCC-26) | Potency (MKL-1) | Potency (MKL-2) | outcome (NIH3T3 [4]) | Potency (UISO) | Potency (WaGa)
